In the supplement of paper PMC13380429:

Key:
[1] = test system: Vero E6 infected with SARS-CoV-2; assay: morphology score (similarity to uninfected cells); higher = more like uninfected cells; conditions: 24 h
[2] = test system: Vero E6 infected with SARS-CoV-2; assay: SARS-CoV-2 infection rate relative to infected DMSO; higher = more infection, active = 60 or less; conditions: 24 h

CC(=O)[C@@]1(O)CC[C@H]2[C@@H]3C[C@H](C)C4=CC(=O)C=C[C@]4(C)[C@@]3(F)[C@@H](O)C[C@@]21C [fluorometholone] (10 µM)
morphology score [1]: 0.02
SARS-CoV-2 infection rate [2]: 110% (inactive)

Cc1oc(=O)oc1COC(=O)C1=C([C@H]2CCCO2)S[C@@H]2[C@@H]([C@@H](C)O)C(=O)N12 [faropenem-medoxomil] (10 µM)
morphology score [1]: -0.119
SARS-CoV-2 infection rate [2]: 114% (inactive)

C=CC[C@]1(O)CC[C@H]2[C@@H]3CCC4=CC(=O)CCC4=C3C=C[C@@]21C [altrenogest] (10 µM)
morphology score [1]: 0.0206
SARS-CoV-2 infection rate [2]: 105% (inactive)

CC(C)(C)CC(C)(C)c1ccc(OCCOCC[N+](C)(C)Cc2ccccc2)cc1 [benzethonium] (10 µM)
morphology score [1]: -0.104
SARS-CoV-2 infection rate [2]: 108% (inactive)

N=C(N)NCCSSCCNC(=N)N [guanidinoethyldisulfide-bicarbonate] (10 µM)
morphology score [1]: 0.0245
SARS-CoV-2 infection rate [2]: 107% (inactive)

O=C(Nc1cccc(Cl)c1)c1ccccn1 (10 µM)
morphology score [1]: 0.228
SARS-CoV-2 infection rate [2]: 106% (inactive)

CCCn1c(=O)c2[nH]c(C3CCCC3)nc2n(CCC)c1=O (10 µM)
morphology score [1]: 0.0194
SARS-CoV-2 infection rate [2]: 105% (inactive)

CC(C)(NS(=O)(=O)c1ccc(Oc2ccc(F)cc2)cc1)C(=O)NO (10 µM)
morphology score [1]: 0.193
SARS-CoV-2 infection rate [2]: 99% (inactive)

O=C(/C=C/c1ccc2ccc(C(F)(F)F)cc2n1)c1ccncc1 (10 µM)
morphology score [1]: 0.389
SARS-CoV-2 infection rate [2]: 63.5% (inactive)

Nc1cc(C(F)(F)F)c(-c2cc(N3CCOCC3)nc(N3CCOCC3)n2)cn1 [buparlisib] (10 µM)
morphology score [1]: -0.0939
SARS-CoV-2 infection rate [2]: 103% (inactive)

CN[C@@H](C)C(=O)N[C@H](C(=O)N1CCC[C@H]1C(=O)Nc1snnc1-c1ccccc1)C1CCCCC1 (10 µM)
morphology score [1]: -0.0857
SARS-CoV-2 infection rate [2]: 110% (inactive)

Cc1c(-c2cnccn2)ssc1=S [oltipraz] (10 µM)
morphology score [1]: -0.0383
SARS-CoV-2 infection rate [2]: 109% (inactive)

Nc1ccc(S(=O)(=O)Nc2ccccn2)cc1 [sulfapyridine] (10 µM)
morphology score [1]: 0.0798
SARS-CoV-2 infection rate [2]: 102% (inactive)

O=C(Nc1ccc([N+](=O)[O-])cc1Cl)c1cc(Cl)ccc1O [niclosamide] (0.833333 µM)
morphology score [1]: 0.0975
SARS-CoV-2 infection rate [2]: 97% (inactive)

CC(C)(O)CC(=O)O [beta-hydroxy-beta-methylbutyrate] (10 µM)
morphology score [1]: 0.0168
SARS-CoV-2 infection rate [2]: 105% (inactive)

COC[C@H]1OC(=O)c2coc3c2[C@@]1(C)C1=C(C3=O)[C@@H]2CCC(=O)[C@@]2(C)C[C@H]1OC(C)=O [wortmannin] (0.833333 µM)
morphology score [1]: 0.26
SARS-CoV-2 infection rate [2]: 79.5% (inactive)

CN(C)C(=S)SC(=S)N(C)C [tetramethylthiuram-monosulfide] (10 µM)
morphology score [1]: -0.225
SARS-CoV-2 infection rate [2]: 116% (inactive)

Cc1ccc(CCCO)c(NCc2ccc3nc(NCCCN4CCOCC4)n(Cc4nc(C)ccc4O)c3c2)c1 (10 µM)
morphology score [1]: 0.227
SARS-CoV-2 infection rate [2]: 96.5% (inactive)

Cc1cc2c(cc1C(F)(F)F)N(C(=O)Nc1ccc(Oc3cccnc3C)nc1)CC2 (10 µM)
morphology score [1]: 0.281
SARS-CoV-2 infection rate [2]: 90.5% (inactive)

Cc1cccc(C)c1NC(=O)c1ccccc1C(=O)O [ftaxilide] (10 µM)
morphology score [1]: -0.12
SARS-CoV-2 infection rate [2]: 106% (inactive)

Cn1c(CNc2ccc(C(=N)N)cc2)nc2cc(C(=O)N(CCC(=O)O)c3ccccn3)ccc21 [dabigatran] (10 µM)
morphology score [1]: 0.269
SARS-CoV-2 infection rate [2]: 96% (inactive)

COC(=O)c1sccc1S(=O)(=O)Nc1ccc(Nc2ccccc2)cc1OC (10 µM)
morphology score [1]: 0.112
SARS-CoV-2 infection rate [2]: 95% (inactive)

Nc1ccc(-c2ccc3ncc4ccc(=O)n(-c5cccc(C(F)(F)F)c5)c4c3c2)cn1 [torin-2] (10 µM)
morphology score [1]: 0.162
SARS-CoV-2 infection rate [2]: 86.5% (inactive)

Cc1cccc(Nc2ccccc2C(=O)O)c1C [mefenamic-acid] (10 µM)
morphology score [1]: 0.0628
SARS-CoV-2 infection rate [2]: 99.5% (inactive)

O=C(/C=C\n1cnc(-c2cc(C(F)(F)F)cc(C(F)(F)F)c2)n1)NNc1cnccn1 [selinexor] (10 µM)
morphology score [1]: -0.235
SARS-CoV-2 infection rate [2]: 106% (inactive)

O=C(NNC(=O)c1ccc(CNS(=O)(=O)c2ccc(F)c(Cl)c2)cc1)c1ccccc1 (10 µM)
morphology score [1]: -0.0845
SARS-CoV-2 infection rate [2]: 114% (inactive)

CN1C2CCC1CC(OC(c1ccccc1)c1ccc(Cl)cc1)C2 (stereo not drawn) (0.833333 µM)
morphology score [1]: 0.251
SARS-CoV-2 infection rate [2]: 98.5% (inactive)

CN(C)CCCCSC(=N)N (10 µM)
morphology score [1]: 0.0735
SARS-CoV-2 infection rate [2]: 100% (inactive)

COc1ccc(CCC(=O)c2c(O)cc(O[C@@H]3O[C@H](CO)[C@@H](O)[C@H](O)[C@H]3O[C@@H]3O[C@@H](C)[C@H](O)[C@@H](O)[C@H]3O)cc2O)cc1O [Neohesperidin dihydrochalcone (Nhdc)] (10 µM)
morphology score [1]: 0.0549
SARS-CoV-2 infection rate [2]: 99.5% (inactive)

CCOC(=O)c1ncn2c1[C@@H]1CCCN1C(=O)c1cc(OC)ccc1-2 (10 µM)
morphology score [1]: 0.286
SARS-CoV-2 infection rate [2]: 95% (inactive)

CC1(COc2ccc(CC3SC(=O)NC3=O)cc2)CCCCC1 (stereo not drawn) [ciglitazone] (10 µM)
morphology score [1]: 0.036
SARS-CoV-2 infection rate [2]: 110% (inactive)

Cc1cc(O)cc(C)c1Cl [chloroxylenol] (10 µM)
morphology score [1]: 0.0293
SARS-CoV-2 infection rate [2]: 99% (inactive)

C[C@@H]1O[C@@H](O[C@H]2[C@H](Oc3cc(O)c(C(=O)CCc4ccc(O)cc4)c(O)c3)O[C@H](CO)[C@@H](O)[C@@H]2O)[C@H](O)[C@H](O)[C@H]1O [naringin-dihydrochalcone] (10 µM)
morphology score [1]: 0.0437
SARS-CoV-2 infection rate [2]: 107% (inactive)

COc1ccc(Oc2c(Cl)cnn(C3c4ccccc4-c4ccccc43)c2=O)cc1 (10 µM)
morphology score [1]: 0.0752
SARS-CoV-2 infection rate [2]: 102% (inactive)

O=S(=O)(c1cccc2cnccc12)N1CCCNCC1 [fasudil] (10 µM)
morphology score [1]: 0.474
SARS-CoV-2 infection rate [2]: 100% (inactive)

CCCN(CCC)CCc1ccc(OC)c(OCCc2ccccc2)c1 (10 µM)
morphology score [1]: 0.353
SARS-CoV-2 infection rate [2]: 86.5% (inactive)

O=C(N[C@H]1CN2CCC1CC2)c1cc2cccc(Cl)c2s1 (10 µM)
morphology score [1]: 0.352
SARS-CoV-2 infection rate [2]: 86.5% (inactive)

C[C@]1(c2nc3c(C(N)=O)cccc3[nH]2)CCCN1 [veliparib] (10 µM)
morphology score [1]: 0.206
SARS-CoV-2 infection rate [2]: 109% (inactive)

C/C=C1\[C@H]2C=C(C)C[C@]1(N)c1ccc(=O)[nH]c1C2 [(-)-Huperzine A] (10 µM)
morphology score [1]: -0.118
SARS-CoV-2 infection rate [2]: 108% (inactive)

CC[N+](C)(CC)CCOC(=O)C1c2ccccc2Oc2ccccc21 [methantheline] (10 µM)
morphology score [1]: 0.0949
SARS-CoV-2 infection rate [2]: 106% (inactive)

CCC(N)C(O)c1ccc(O)c(O)c1 (stereo not drawn) [ethylnorepinephrine] (10 µM)
morphology score [1]: -0.108
SARS-CoV-2 infection rate [2]: 106% (inactive)

CN(C)CCC(c1ccc(Br)cc1)c1ccccn1 (stereo not drawn) [brompheniramine] (10 µM)
morphology score [1]: -0.0213
SARS-CoV-2 infection rate [2]: 106% (inactive)

Oc1c(Cl)cc(Cl)c(Cl)c1Cc1c(O)c(Cl)cc(Cl)c1Cl [hexachlorophene] (10 µM)
morphology score [1]: 0.167
SARS-CoV-2 infection rate [2]: 83.5% (inactive)

O=c1[nH]c(=O)n([C@H]2C[C@H](O)[C@@H](CO)O2)cc1C(F)(F)F [trifluridine] (0.833333 µM)
morphology score [1]: 0.175
SARS-CoV-2 infection rate [2]: 101% (inactive)

COc1ccc2c(O[C@@H]3C[C@H]4C(=O)N[C@]5(C(=O)NS(=O)(=O)C6CC6)C[C@H]5/C=C\CCCCN(C)C(=O)[C@@H]4C3)cc(-c3nc(C(C)C)cs3)nc2c1C [simeprevir] (10 µM)
morphology score [1]: 0.0609
SARS-CoV-2 infection rate [2]: 88.5% (inactive)

CN1CCN(C2CCN(C(=O)Nc3cc(Oc4ccc(NC(=O)C5(C(=O)Nc6ccc(F)cc6)CC5)c(F)c4)ccn3)CC2)CC1 [golvatinib] (0.833333 µM)
morphology score [1]: 0.0621
SARS-CoV-2 infection rate [2]: 104% (inactive)

CCN(CC)CC1CCCCN1CC(=O)N1c2ccccc2C(=O)Nc2cccnc21 (stereo not drawn) [otenzepad] (10 µM)
morphology score [1]: 0.171
SARS-CoV-2 infection rate [2]: 94.5% (inactive)

COC1=CC(=O)C[C@@H](C)[C@]12Oc1c(Cl)c(OC)cc(OC)c1C2=O [griseofulvin] (10 µM)
morphology score [1]: 0.0707
SARS-CoV-2 infection rate [2]: 104% (inactive)

CC(C)(C)c1ccc(/C=C/C(=O)Nc2ccc3c(c2)OCCO3)cc1 (10 µM)
morphology score [1]: -0.068
SARS-CoV-2 infection rate [2]: 110% (inactive)

CC(C)(C)C(=O)OCOC(=O)[C@@H]1N2C(=O)[C@@H](NC(=O)[C@H](N)c3ccccc3)[C@H]2SC1(C)C [pivampicillin] (10 µM)
morphology score [1]: 0.0461
SARS-CoV-2 infection rate [2]: 106% (inactive)

CCC[C@@H]1C[C@@H](C(=O)N[C@@H]([C@H]2O[C@H](SC)[C@H](OP(=O)(O)O)[C@@H](O)[C@H]2O)[C@H](C)Cl)N(C)C1 [Clindamycin phosphate] (10 µM)
morphology score [1]: -0.0234
SARS-CoV-2 infection rate [2]: 107% (inactive)

Fc1ccccc1-c1nc2ccn(Cc3ccc(-c4ccc(C(F)(F)F)cc4C(F)(F)F)nn3)cc-2n1 [tegobuvir] (10 µM)
morphology score [1]: 0.081
SARS-CoV-2 infection rate [2]: 102% (inactive)

C[S+](C)CC[C@H](N)C(=O)O [cabagin] (10 µM)
morphology score [1]: 0.00749
SARS-CoV-2 infection rate [2]: 109% (inactive)

N#Cc1cc(-c2n[nH]c(-c3ccncc3)n2)ccn1 [topiroxostat] (10 µM)
morphology score [1]: 0.145
SARS-CoV-2 infection rate [2]: 94.5% (inactive)

[NH-]c1c[n+](N2CCOCC2)no1 [linsidomine] (10 µM)
morphology score [1]: -0.0679
SARS-CoV-2 infection rate [2]: 117% (inactive)

CCS(=O)(=O)N(C)[C@@H]1c2cc(C#N)ccc2OC(C)(C)[C@H]1O.CCS(=O)(=O)N(C)[C@H]1c2cc(C#N)ccc2OC(C)(C)[C@@H]1O (racemic) [chromanol-(+/-)] (10 µM)
morphology score [1]: 0.241
SARS-CoV-2 infection rate [2]: 98.5% (inactive)

Nc1ccncc1N [amifampridine] (10 µM)
morphology score [1]: 0.0643
SARS-CoV-2 infection rate [2]: 92% (inactive)

Sc1ncnc2nc[nH]c12 [mercaptopurine] (0.833333 µM)
morphology score [1]: 0.0241
SARS-CoV-2 infection rate [2]: 108% (inactive)

CC(C)(C)S(=O)(=O)N[C@H]1CC[C@H](C(=O)Nc2ccc(C(F)(F)F)cn2)CC1 [velneperit] (10 µM)
morphology score [1]: -0.0103
SARS-CoV-2 infection rate [2]: 115% (inactive)
